About 2,000 (36%) of roughly 5,500 compounds were called active. About 18% were inconclusive and are not listed. Rule as the data show it: active = normalized growth mostly below about 0.91 (no sharp cut-off); inconclusive = no clear call, values can overlap the other calls; inactive = mostly above about 0.92. This is one part of the list.
Assay: chemical genetic growth profiling, strain panel (AID 1159580);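 also: tested at 20 µM; growth read once vehicle control cultures reached saturation at 30 °C; 1 = growth at the plate median or of vehicle wells; lower values mean less growth of the strain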
Conditions: S. cerevisiae deletion strains, growth OD

Measured: normalized growth

CC1OC(=O)C(C(C)C)NC(=O)C(C(C)C)OC(=O)C(C(C)C)NC(=O)C(C)OC(=O)C(C(C)C)NC(=O)C(C(C)C)OC(=O)C(C(C)C)NC(=O)C(C)OC(=O)C(C(C)C)NC(=O)C(C(C)C)OC(=O)C(C(C)C)NC1=O (stereo unspecified)
active: locus YAL021C, strain ccr4, stronger effect = lower value 0.202 | locus YAL026C, strain drs2, stronger effect = lower value 0.544 | locus YAL030W, strain snc1, stronger effect = lower value 0.326 | locus YBL061C, strain skt5, stronger effect = lower value 0.229 | locus YBR009C, strain hhf1, stronger effect = lower value 0.223 | locus YBR023C, strain chs3, stronger effect = lower value 0.23 | locus YBR171W, strain sec66, stronger effect = lower value 0.54 | locus YBR231C, strain swc5, stronger effect = lower value 0.286 | locus YBR279W, strain paf1, stronger effect = lower value 0.544 | locus YCL011C, strain gbp2, stronger effect = lower value 0.28 | locus YCL016C, strain dcc1, stronger effect = lower value 0.238 | locus YCL069W, strain vba3, stronger effect = lower value 0.51 | locus YCR088W, strain abp1, stronger effect = lower value 0.51 | locus YDL005C, strain med2, stronger effect = lower value 0.332 | locus YDL040C, strain nat1, stronger effect = lower value 0.468 | locus YDR001C, strain nth1, stronger effect = lower value 0.615 | locus YDR069C, strain doa4, stronger effect = lower value 0.383 | locus YDR137W, strain rgp1, stronger effect = lower value 0.144 | locus YDR159W, strain sac3, stronger effect = lower value 0.318 | locus YDR195W, strain ref2 0.336 | locus YDR297W, strain sur2, stronger effect = lower value 0.404 | locus YDR334W, strain swr1, stronger effect = lower value 0.494 | locus YDR335W, strain msn5, stronger effect = lower value 0.697 | locus YDR392W, strain spt3, stronger effect = lower value 0.148 | locus YEL003W, strain gim4, stronger effect = lower value 0.357 | locus YEL037C, strain rad23, stronger effect = lower value 0.673 | locus YEL061C, strain CIN8 (second series), stronger effect = lower value 0.448 | locus YER015W, strain faa2, stronger effect = lower value 0.205 | locus YER016W, strain bim1, stronger effect = lower value 0.259 | locus YER111C, strain swi4, stronger effect = lower value 0.639 | locus YER155C, strain BEM2 (second series), stronger effect = lower value 0.6 | locus YFR010W, strain ubp6, stronger effect = lower value 0.535 | locus YGL167C, strain pmr1, stronger effect = lower value 0.166 | locus YGL173C, strain kem1, stronger effect = lower value 0.157 | locus YGL227W, strain vid30, stronger effect = lower value 0.599 | locus YGL240W, strain doc1, stronger effect = lower value 0.112 | locus YGL253W, strain hxk2, stronger effect = lower value 0.243 | locus YHR013C, strain ard1, stronger effect = lower value 0.159 | locus YHR027C, strain rpn1, stronger effect = lower value 0.331 | locus YHR142W, strain chs7, stronger effect = lower value 0.342 | locus YJL092W, strain hpr5, stronger effect = lower value 0.556 | locus YJL095W, strain BCK1 (second series), stronger effect = lower value 0.266 | locus YJL115W, strain asf1, stronger effect = lower value 0.79 | locus YJL129C, strain trk1, stronger effect = lower value 0.251 | locus YJL154C, strain vps35, stronger effect = lower value 0.688 | locus YJL164C, strain tpk1, stronger effect = lower value 0.267 | locus YJL166W, strain qcr8, stronger effect = lower value 0.115 | locus YJL187C, strain SWE1, stronger effect = lower value 0.343 | locus YKL160W, strain elf1, stronger effect = lower value 0.278 | locus YKR026C, strain gcn3, stronger effect = lower value 0.65 | locus YKR091W, strain srl3, stronger effect = lower value 0.476 | locus YLL001W, strain dnm1, stronger effect = lower value 0.499 | locus YLL026W, stronger effect = lower value 0.301 | locus YLL041C, strain sdh2, stronger effect = lower value 0.368 | locus YLR027C, strain aat2, stronger effect = lower value 0.27 | locus YLR221C, strain rsa3, stronger effect = lower value 0.326 | locus YLR258W, strain gsy2, stronger effect = lower value 0.349 | locus YLR262C, strain YPT6 (second series), stronger effect = lower value 0.132 | locus YLR320W, strain mms22, stronger effect = lower value 0.18 | locus YLR342W, strain FKS1, stronger effect = lower value 0.115 | locus YLR370C, strain arc18, stronger effect = lower value 0.395 | locus YLR384C, strain iki3, stronger effect = lower value 0.464 | locus YML120C, strain ndi1, stronger effect = lower value 0.389 | locus YMR058W, strain fet3, stronger effect = lower value 0.486 | locus YMR125W, strain sto1, stronger effect = lower value 0.835 | locus YMR129W, stronger effect = lower value 0.411 | locus YMR205C, strain PFK2, stronger effect = lower value 0.278 | locus YMR231W, strain pep5, stronger effect = lower value 0.193 | locus YNL071W, strain lat1, stronger effect = lower value 0.0873 | locus YNL209W, strain ssb2, stronger effect = lower value 0.237 | locus YNL322C, strain KRE1 (second series), stronger effect = lower value 0.463 | locus YNR049C, strain mso1, stronger effect = lower value 0.563 | locus YOR001W, strain rrp6, stronger effect = lower value 0.497 | locus YOR070C, strain gyp1, stronger effect = lower value 0.216 | locus YOR080W, strain dia2, stronger effect = lower value 0.381 | locus YOR083W, strain WHI5, stronger effect = lower value 0.318 | locus YOR106W, strain vam3, stronger effect = lower value 0.331 | locus YOR265W, strain rbl2, stronger effect = lower value 0.288 | locus YOR270C, strain vph1, stronger effect = lower value 0.227 | locus YOR290C, strain snf2, stronger effect = lower value 0.61 | locus YPL051W, strain arl3, stronger effect = lower value 0.125 | locus YPL078C, strain atp4, stronger effect = lower value 0.14 | locus YPL106C, strain sse1, stronger effect = lower value 0.359 | locus YPL240C, strain hsp82, stronger effect = lower value 0.412
inactive: locus YLR357W, strain rsc2, stronger effect = lower value 0.891 | locus YNL248C, strain rpa49, stronger effect = lower value 0.944

From PubChem BioAssay AID1159580 (chemical genetic matrix, 2015)
